Laboratory results reported in PubChem BioAssay (NCI).
Compounds without any hit were thinned out: in the full panel of roughly 83,000, 20% have a hit.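 Step 1: grow cells in 96-well plates. Step 2: add test compound at a single concentration. Step 3: incubate 48 h. Step 4: record percent growth.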 Values without a mark were called inactive. Active and inactive are the calls of the source. The calls were made as follows: active = growth percent below 10; inactive = the rest.

Each compound was assayed on SK-MEL-28 melanoma (assay: NCI-60 one-dose screen, 48 h (100 = growth as untreated, 0 = no growth, -100 = all killed)). Details: 10 µM unless noted.

In order of rising growth:
1. CC(c1cc(Cl)ccc1O)c1cc(Cl)ccc1O  33.5%
2. COc1cccc(/C=C2\COc3ccc(O)c(O)c3C2=O)c1OC  47%
3. COC1CC2CCC(C)C(O)(O2)C(=O)C(=O)N2CCCCC2C(=O)OC(C(C)CC2CCC(O)C(OC)C2)CC(=O)C(C)C=C(C)C(O)C(OC)C(=O)C(C)CC(C)/C=C/C=C/C=C1C (configuration not stated)  54.1%
4. C/C(=C\CCc1ccoc1)CC/C=C(\C)CCCN1CCC(CO)CC1  56.3%
5. CCCCCCC/C(=N\N=C(N)N)c1ccc(O)cc1  60.4%
6. O=C1Cc2cc(CCn3cncn3)c(Cl)cc2N1  67.2%
7. N=c1ccn2c(n1)O[C@@H]1[C@@H](O)[C@H](CO)O[C@@H]12  69.9%
8. COc1cc(C2CC(=O)Nc3c2cc(Br)c2ccccc32)cc(Br)c1OC (configuration not stated)  73%
9. O=C(Nc1nc2ccccc2s1)c1cc(-c2ccc(F)cc2)n2nc(-c3ccccc3)cc2n1  85.4%
10. CN(C)c1ccc2[nH]c3c(C(N)=O)cc(=O)c(=O)c=3oc2c1  85.8%
11. Cc1nc2cc(NC(=O)CN3CCN(CCN4C(=O)c5cccc6cccc(c56)C4=O)CC3)ccc2s1  86.4%
12. O=C(/C(=C/c1cccc([N+](=O)[O-])c1)c1ccccc1)c1ccccc1  92.8%
13. CCOC(=O)c1ccccc1OC(=O)NNc1ccccc1  93.6%
14. CCC1=C(c2ccc(OC)cc2)C(C)Oc2cc(OC(C)=O)ccc21 (configuration not stated)  93.7%
15. COc1c(O)cc2oc3cc(O)c(CC=C(C)C)c(O)c3c(=O)c2c1C/C=C(\C)CCC=C(C)C  94.4%
16. CCCCCCCC/C=C\CCCCCCCCOc1ccccc1CC(=O)NCC[N+]1(C)CCCC1  96.7%
17. OCCOc1c(Cl)cc(Cl)cc1Cl  96.8%
18. CCOc1cccc(C2CC(=O)Nc3cc4c(cc32)OCO4)c1 (configuration not stated)  99.9%
19. COc1ccc(-c2cn(-c3ccccc3)c(-c3ccccc3)n2)cc1OC  102%
20. O=C1OC(c2ccc(-c3ccccc3)cc2)=C/C1=C/c1cccs1  102%
21. NNC(=O)C1CC2c3ccccc3C1c1ccccc12 (configuration not stated)  108%
22. CC[C@@H]1OC(=O)[C@H](C)[C@@H](O[C@H]2C[C@@](C)(OC)[C@@H](O)[C@H](C)O2)[C@H](C)[C@@H](O[C@@H]2O[C@H](C)C[C@H](N(C)C)[C@H]2O)[C@](C)(O)C[C@@H](C)[C@@H]2N[C@@H](COCCOC)O[C@H]([C@H]2C)[C@]1(C)O  109%
23. CCOc1nc(-c2ccccc2)cc2c(O)c(C(=O)n3nc(C)cc3C)[nH]c(=O)c12  109%
24. COc1cc2c(cc1OC)C1CCN3C(=O)CCC3N1CC2 (configuration not stated)  110%
25. C=CC1=C(C(=O)O)N2C(=O)[C@@H](NC(=O)/C(=N\O)c3csc(N)n3)[C@H]2SC1 (stereo in doubt)  111%
26. CN1CCN(CC(=O)Nc2nc3c(s2)Nc2cc(Cl)c(Cl)cc2NC3=O)CC1  111%
27. Cc1cc(C)c(OC(=O)CSc2nc3ccccc3c(=O)n2CCc2ccccc2)cc1C  111%
28. Cc1cc(N2CCOCC2)nc(N2CCOCC2)n1  113%
29. CCCCn1c(Cc2ccc(Cl)cc2)nc2cc(OC)c(OC)cc2c1=O  116%
30. Nc1cc(Cl)c(S(N)(=O)=O)cc1S(N)(=O)=O  121%
31. CCC[C@H](N[C@@H](C)C(=O)N1[C@H](C(=O)O)C[C@@H]2CCCC[C@@H]21)C(=O)OCC  123%

In the case of CCCc1cc(=O)n2c(C(=O)Nc3ccccc3OC)c(C(=O)Nc3ccc(F)cc3)sc2n1, the growth is reported as 68.5% [30 µM].

Cc1ccc(C=C2C(Cl)=C(Cl)C(Cl)=C2Cl)cc1 was tested, and the growth was -87.8% (active).
For C=CCCCCCCCCC(=O)[O][Sn]([CH2]CCC)([CH2]CCC)[CH2]CCC, the growth was -93.5% (active).
In the case of C=C1c2c(C)nn(-c3ccc(C#CCOC4OC(CO)C(O)C(O)C4O)cc3)c2N(C)C23C[C@H]1C1(C)c4c(C)nn(-c5ccc(C#CCOC6OC(CO)C(O)C(O)C6O)cc5)c4N(C)C(C)(C[C@H]12)C3 (some centres not stated), the growth is reported as 5.91% (active).
CO[C@H]1CC(O[C@@H]2/C(C)=C/C[C@@H]3C[C@@H](C[C@]4(CC[C@H](C)[C@@H](C5CCCCC5)O4)O3)OC(=O)[C@@H]3C=C(C)/C(=N/O)[C@H]4OC/C(=C\C=C\[C@@H]2C)[C@]43O)O[C@@H](C)C1O (some centres not stated) was tested, and the growth was -87.3% (active).

Each compound was assayed on SK-MEL-2 melanoma in the same assay as above. Details: 10 µM unless noted.

In order of rising growth:
1. O=C(/C(=C/c1cccc([N+](=O)[O-])c1)c1ccccc1)c1ccccc1  28.8%
2. CCOC(=O)c1ccccc1OC(=O)NNc1ccccc1  33.2%
3. COC1CC2CCC(C)C(O)(O2)C(=O)C(=O)N2CCCCC2C(=O)OC(C(C)CC2CCC(O)C(OC)C2)CC(=O)C(C)C=C(C)C(O)C(OC)C(=O)C(C)CC(C)/C=C/C=C/C=C1C (configuration not stated)  35.9%
4. CCCCCCC/C(=N\N=C(N)N)c1ccc(O)cc1  48.3%
5. COc1cc(C2CC(=O)Nc3c2cc(Br)c2ccccc32)cc(Br)c1OC (configuration not stated)  58.7%
6. O=C1Cc2cc(CCn3cncn3)c(Cl)cc2N1  71.3%
7. COc1c(O)cc2oc3cc(O)c(CC=C(C)C)c(O)c3c(=O)c2c1C/C=C(\C)CCC=C(C)C  75.3%
8. N=c1ccn2c(n1)O[C@@H]1[C@@H](O)[C@H](CO)O[C@@H]12  82.7%
9. CCOc1cccc(C2CC(=O)Nc3cc4c(cc32)OCO4)c1 (configuration not stated)  83.1%
10. CN(C)c1ccc2[nH]c3c(C(N)=O)cc(=O)c(=O)c=3oc2c1  85.4%
11. CCC1=C(c2ccc(OC)cc2)C(C)Oc2cc(OC(C)=O)ccc21 (configuration not stated)  89.7%
12. COc1cccc(/C=C2\COc3ccc(O)c(O)c3C2=O)c1OC  97.3%
13. CCCCCCCC/C=C\CCCCCCCCOc1ccccc1CC(=O)NCC[N+]1(C)CCCC1  106%
14. NNC(=O)C1CC2c3ccccc3C1c1ccccc12 (configuration not stated)  109%
15. Cc1cc(C)c(OC(=O)CSc2nc3ccccc3c(=O)n2CCc2ccccc2)cc1C  112%
16. CCC[C@H](N[C@@H](C)C(=O)N1[C@H](C(=O)O)C[C@@H]2CCCC[C@@H]21)C(=O)OCC  112%
17. COc1cc2c(cc1OC)C1CCN3C(=O)CCC3N1CC2 (configuration not stated)  119%
18. CC[C@@H]1OC(=O)[C@H](C)[C@@H](O[C@H]2C[C@@](C)(OC)[C@@H](O)[C@H](C)O2)[C@H](C)[C@@H](O[C@@H]2O[C@H](C)C[C@H](N(C)C)[C@H]2O)[C@](C)(O)C[C@@H](C)[C@@H]2N[C@@H](COCCOC)O[C@H]([C@H]2C)[C@]1(C)O  121%
19. C=CC1=C(C(=O)O)N2C(=O)[C@@H](NC(=O)/C(=N\O)c3csc(N)n3)[C@H]2SC1 (stereo in doubt)  122%
20. OCCOc1c(Cl)cc(Cl)cc1Cl  126%

CC(c1cc(Cl)ccc1O)c1cc(Cl)ccc1O was tested, and the growth was -16.8% (active).
C=CCCCCCCCCC(=O)[O][Sn]([CH2]CCC)([CH2]CCC)[CH2]CCC was tested, and the growth was -71.2% (active).
Nc1c2ccccc2nc2ccccc12 (tested in a mixture with another compound) was tested, and the growth was -5.63% (active).
In the case of Nc1cc(Cl)c(S(N)(=O)=O)cc1S(N)(=O)=O, the growth is reported as -16.2% (active).
C=C1c2c(C)nn(-c3ccc(C#CCOC4OC(CO)C(O)C(O)C4O)cc3)c2N(C)C23C[C@H]1C1(C)c4c(C)nn(-c5ccc(C#CCOC6OC(CO)C(O)C(O)C6O)cc5)c4N(C)C(C)(C[C@H]12)C3 (some centres not stated) was tested, and the growth was -43.5% (active).
For CO[C@H]1CC(O[C@@H]2/C(C)=C/C[C@@H]3C[C@@H](C[C@]4(CC[C@H](C)[C@@H](C5CCCCC5)O4)O3)OC(=O)[C@@H]3C=C(C)/C(=N/O)[C@H]4OC/C(=C\C=C\[C@@H]2C)[C@]43O)O[C@@H](C)C1O (some centres not stated), the growth was -71.8% (active).
